PubChem BioAssay (NCI)
About 79,000 compounds went through this panel and 15% of them were active in at least one assay; those are over-represented in the sample as a whole. Activity calls are given as the source filed them. Cut-off read from the data, not from the text of the source: active = growth inhibition above about 70%; inactive = the rest. Where a SMILES comes first, the peptide text is derived from it. [ ]: non-standard residue; d: D form. The star is where a group is joined. Cbz = O=C(OCc1ccccc1)*; Dha = C=C(N)C(=O)O

Experiments:
[1] = NCI Yeast Anticancer Drug Screen. Data for the rad50 strain (AID 155);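 note: 0% = growth of vehicle-only cultures of the same strain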; settings: S. cerevisiae rad50 strain growth inhibition; at 50.0 µM; stronger effect = higher value
Method in brief: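 Inhibition values express reduced yeast growth in compound-treated cultures relative to vehicle-treated controls.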

[2] = NCI Yeast Anticancer Drug Screen. Data for the mec2-1 strain (AID 157); settings: S. cerevisiae mec2-1 strain, at 50.0 µM, stronger effect = higher value
Method in brief: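 Compounds were applied to mec2-1 yeast cells. Their growth was then compared with that of vehicle-treated cultures to give growth inhibition.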

[3] = NCI Yeast Anticancer Drug Screen. Data for the sgs1 mgt1 strain (AID 161);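 note: 0% = growth of cultures given vehicle only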; settings: S. cerevisiae sgs1 mgt1 strain, at 50.0 µM, stronger effect = higher value
Method in brief: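 This yeast growth screen uses a strain with defined DNA-repair lesions; compound-treated growth is compared with vehicle-treated growth.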

[4] = NCI Yeast Anticancer Drug Screen. Data for the cln2 rad14 strain (AID 165);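 note: 0% = growth equal to vehicle treated cultures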; settings: S. cerevisiae cln2 rad14 strain, at 50.0 µM, stronger effect = higher value
Method in brief: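 Strain: cln2 rad14 yeast, altered in cell cycle control and DNA damage repair. Read-out: growth inhibition vs vehicle.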

[5] = NCI Yeast Anticancer Drug Screen. Data for the bub3 strain (AID 167); settings: S. cerevisiae bub3 mutant strain, at 50.0 µM, stronger effect = higher value
Method in brief: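 Steps: expose the mutant yeast strain to compound; grow alongside vehicle-treated cultures; measure growth; express inhibition against the vehicle cultures.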

[6] = NCI Yeast Anticancer Drug Screen. Data for the mlh1 rad18 strain (AID 175); settings: S. cerevisiae mlh1 rad18 strain growth inhibition; at 50.0 µM; stronger effect = higher value
Method in brief: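 A repair-deficient yeast strain is exposed to test compound, and growth is scored relative to vehicle-treated controls.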

Measured: growth inhibition

c1ccc(-c2csc3[n+]2CCN3)cc1
inactive: [1] 18.6% | [2] 13.9% | [3] 12.8% | [4] 5.3% | [5] 2.8% | [6] 14.2%

O=C(O)c1cc(-c2ccccc2Cl)nc2cc3ccccc3cc12
inactive: [1] -14.4% | [2] -19.7% | [3] 4.45% | [4] 14.1% | [5] -6.05% | [6] 0.8%

c1ccc(CCc2nccc3ccccc23)cc1
inactive: [1] 8.55% | [2] -0.55% | [3] -5.6% | [4] -0.9% | [5] 13.9% | [6] 1.1%

C=C(NC(=O)C(C)NC(=O)OCc1ccccc1)C(=O)N1CCCC1C(=O)NC(C)C(=O)NC (stereo not given) (Cbz-A[Dha]PA-NHMe; configuration not given here)
inactive: [1] 3% | [2] -3.95% | [3] -5.05% | [4] 3.4% | [5] -4.35% | [6] -2.4%

COc1ccc2c3c([nH]c2c1)CCN(Cc1ccccc1)C3
inactive: [1] -31.1% | [2] -21.6% | [3] 13.8% | [4] 19.6% | [5] 15.2% | [6] 1.1%

O=S(=O)(N/C(=C(\NS(=O)(=O)c1ccccc1)c1ccccc1)c1ccccc1)c1ccccc1
inactive: [1] 63.7% | [2] 6.15% | [3] 39% | [4] 18.3% | [5] 60.9% | [6] 61.2%

CC(C(N)=O)N1C(=O)C2C3CCC(O3)C2C1=O (stereo not given)
inactive: [1] -7.65% | [2] -6.65% | [3] -16.1% | [4] -44.8% | [5] -1.8% | [6] 3.1%

CC(=O)Nc1ncc(Sc2ccc([N+](=O)[O-])cc2)s1
inactive: [1] -6.5% | [2] -30.9% | [3] -8.35% | [4] 15.3% | [5] -11.8% | [6] 5.65%

[CH3][Sn]([CH3])([O]C(=O)c1ccc2c(c1)OCO2)[O]C(=O)c1ccc2c(c1)OCO2
inactive: [1] -0.15% | [2] -3.25% | [3] -11% | [4] -12.7% | [5] -9.7% | [6] -9.9%

O=C1CCCC2=C(N1)C(=O)C=CC2=O
inactive: [1] -2.55% | [2] 20.9% | [3] 17.1% | [4] 39.5% | [5] -0.2% | [6] -20.9%

CNC(=O)c1ccccc1C(=O)c1ccccc1OC
inactive: [1] 7.5% | [2] -11.7% | [3] -3.05% | [4] -25.1% | [5] 17.4% | [6] 2.15%

O=C1c2cccnc2-c2nccc3c2c1nc1ccccc13
active: [1] 90.3% | [2] 92.8% | [3] 91% | [4] 91.4% | [5] 91.5% | [6] 90.7%

COCC(O)CN1CCN(c2ccccc2OC)CC1 (stereo not given)
inactive: [1] -16.5% | [2] -16.6% | [3] -7.3% | [4] -14.2% | [5] 25.6% | [6] -13.2%

O=C(O)C(O)C(O)C(O)C(O)C(=O)O.[Cu+2] (stereo not given)
inactive: [1] 1.2% | [2] -6.15% | [3] 2.25% | [4] 0% | [5] -4.4% | [6] 15.2%

CCOC(=O)c1cn(CC)c2c(ccc3cnccc32)c1=O
inactive: [1] -3.55% | [2] -18.4% | [3] -18.4% | [4] 29.6% | [5] -11% | [6] 10.2%

CN(C)C(=S)/N=c1\ssc(=S)n1C1CCCCC1
inactive: [1] -22.1% | [2] 2.55% | [3] 6.45% | [4] -49.6% | [5] 25.7% | [6] -11.5%

CCOC(=O)NCCNC(=O)OCC
inactive: [1] 8.8% | [2] 0.3% | [3] 1.45% | [4] 6.65% | [5] -11.7% | [6] 3.6%

c1cc2[nH]snc2c2cncc12
inactive: [1] 12.5% | [2] 9.2% | [3] 0.25% | [4] -19.1% | [5] -24.1% | [6] 6.6%

Cc1ccc(S(=O)(=O)Oc2nc3ccccc3nc2N(S(=O)(=O)c2ccc(C)cc2)S(=O)(=O)c2ccc(C)cc2)cc1
inactive: [1] -9.8% | [2] -1.3% | [3] 1.3% | [4] 10% | [5] 5.95% | [6] 17.7%

CSc1nc(NC(=O)O)c(N(C(C)=O)C(=O)O)c(=O)n1C
inactive: [1] -15.3% | [2] 0.6% | [3] 4.55% | [4] 19.7% | [5] -9.35% | [6] -13.5%

CSCCC(NC(=O)c1cnc2ccccc2c1)C(N)=O (stereo not given)
inactive: [1] -0.25% | [2] -4.85% | [3] 2.6% | [4] -33.6% | [5] -21.8% | [6] 14.8%

CSCc1cc(C)ccc1NC(C)=O
inactive: [1] 0.5% | [2] -7.85% | [3] -0.75% | [4] -16.5% | [5] -13.2% | [6] 10.8%

CC1(C)OC[C@@H](O)[C@H](C#N)CO1
inactive: [1] 17.6% | [2] 27.6% | [3] 3.75% | [4] 19.6% | [5] -0.95% | [6] -18.1%

CCCCN(CCCC)C(=O)C(=O)C(C)C(=O)CC (stereo not given)
inactive: [1] -3.6% | [2] -2.75% | [3] 14.7% | [4] -1.05% | [5] 12.3% | [6] 25.7%

S=c1[nH]c2ccccc2n1CCc1ccncc1
inactive: [1] -6.8% | [2] -15.1% | [3] 22.2% | [4] -1.5% | [5] 1.05% | [6] 3.5%

CCCCN(c1ccccn1)S(=O)(=O)c1ccccc1
inactive: [1] -2.3% | [2] 19.8% | [3] 19.3% | [4] 7.6% | [5] -3.55% | [6] 5.75%

O=C(O)c1cc(CC2Cc3cc4c(cc3C2=O)CCC4)cc2c1CCC2 (stereo not given)
inactive: [1] -27.4% | [2] -30.1% | [3] -21.6% | [4] 6.05% | [5] -18.8% | [6] -21.8%

CN(C)c1ccc2c(SCC(=O)OCC(=O)C3(O)CCC4C5CCC6=CC(=O)C=CC6(C)C5C(O)CC43C)c3ccc(N(C)C)cc3nc2c1 (stereo not given)
inactive: [1] 42.6% | [2] 45.4% | [3] 57.2% | [4] 60% | [5] 42.2% | [6] 60.9%

CN(NC(=O)Nc1cccc2ccccc12)c1ccccc1
inactive: [1] -4.7% | [2] -16.2% | [3] 14.7% | [4] -63.8% | [5] 1.65% | [6] -6.85%

O=C(NNC(=O)c1ccc2ccccc2c1)c1ccc(F)cc1
inactive: [1] 4.05% | [2] 0.9% | [3] 3.8% | [4] 3.05% | [5] 10.2% | [6] 10.2%

CC1NNC(=S)NN1
inactive: [1] -19.3% | [2] 1.35% | [3] 0.85% | [4] -9.7% | [5] 1.4% | [6] 11.8%

CC12CCC3=C(CCc4cc(O)ccc43)C1CCC2=O (stereo not given)
inactive: [1] -4.8% | [2] 9.75% | [3] 5.8% | [4] -34.5% | [5] -7.95% | [6] 4.4%

Cc1ccc(-c2cc(=O)c3cc(C)c(C)c(C(=O)O)c3o2)cc1[N+](=O)[O-]
inactive: [1] -20.7% | [2] -5.1% | [3] -1.05% | [4] 12.2% | [5] 2% | [6] 31.1%

CCOC(=O)CC(c1ccccc1)C(C#N)(c1ccccc1)N(C)C (stereo not given)
inactive: [1] 27.9% | [2] 19.5% | [3] 40.8% | [4] 18% | [5] 30.4% | [6] 33.5%

NC(=O)NC(=O)CC1NC(=O)NC1=O (stereo not given)
inactive: [1] 9.25% | [2] 12% | [3] 18.1% | [4] 12.1% | [5] -4.1% | [6] -16.4%

CCN(CC)c1ccc(/C=N\NC(=S)N/N=C/c2ccc(N(CC)CC)cc2)cc1
inactive: [1] -2.3% | [2] 0.85% | [3] 7.9% | [4] 33% | [5] -0.95% | [6] -1.1%

CC1(C)OC2CC3COC(=O)C3CC2O1 (stereo not given)
inactive: [1] 9.35% | [2] -4.85% | [3] -8.45% | [4] 1.6% | [5] 30.2% | [6] 17.9%

CCCSCCC(N)C(=O)O (stereo not given)
inactive: [1] -33.2% | [2] -15.9% | [3] 0.55% | [4] -5.7% | [5] -2.9% | [6] -4.95%

Cc1ccc2nc(-c3ccc4nc(-c5ccc(N=Nc6ccc(-c7nc8ccc(-c9nc%10ccc(C)c(S(=O)(=O)O)c%10s9)cc8s7)cc6)cc5)sc4c3)sc2c1S(=O)(=O)O
inactive: [1] 12.7% | [2] -13% | [3] 21.4% | [4] -0.3% | [5] -3.2% | [6] -26.9%

COc1cc(O)c(C(C)=O)c(O)c1O
inactive: [1] -20.4% | [2] -12.8% | [3] -3.1% | [4] -36.7% | [5] 4.8% | [6] 6.45%
